From PubChem
aSyn 5UTR act – Activators working through SNCA 5'UTR binding (MLPCN). activity score, % (tested at 7.5 µM), hits read low. alpha-synuclein 5'UTR reporter, activators screen. 300,000 compounds, 7.1% hits; in the data active means activity score below about -60%
The depositor's hits bear a star. Only a sample is shown.

SMILES	aSyn 5UTR act
COc1ccc(S(=O)(=O)N2CCOCC2)cc1NC(=O)CCNC(=O)c1ccc(Br)cc1	77
c1cn2cc(-c3ccc4c(c3)OCO4)nc2s1	-137*
O=C(Nc1ccc2c(c1)Cc1ccccc1-2)c1cccnc1	-122*
COCc1cc(C)nc(SCC(=O)Nc2nc(C)cs2)c1C#N	55
Cc1cccc(-c2cc3nc(-c4ccccc4)cc(=O)n3[nH]2)c1	-103*
C=CCN(C(=O)C1=NN(C2CCS(=O)(=O)C2)C(=O)CC1)c1nc(-c2ccc([N+](=O)[O-])cc2)cs1 (centres undefined)	-135*
O=C(CCSc1ccc(Cl)cc1)N1CCOCC1	-69*
O=C(NC(=S)NCc1nc2ccccc2[nH]1)c1ccccc1F	-143*
O=C(O)c1cccc(N/N=C/c2cccs2)c1	96
O=c1[nH]c(/C=C/c2ccccc2[N+](=O)[O-])nc2ccccc12	-190*
COc1ccc(-c2cc(C(=O)Nc3cc(Br)ccc3O)no2)cc1	-107*
O=c1c2[nH]c3ccccc3c2ncn1C1CCCCC1	-91*
O=C(N/N=C/c1ccc2nccnc2c1)c1ccccc1O	-150*
COc1cc(NC(=O)/C=C/c2ccccc2[N+](=O)[O-])cc(OC)c1	-114*
CN(C)CCNC(=O)c1cc2sc3ccccc3c2s1	-127*
Cc1ccc(CNc2nc(Cl)c(C#N)s2)cc1	-146*
C/C(=N\NC(=O)CSCc1ccccc1Cl)c1cc(O)ccc1O	62
COc1ccc(NC(=O)Nc2cccs2)cc1Cl	-167*
Cc1cc(NC(=O)c2noc3c2CCCCC3)no1	-168*
Cc1cc2[nH]c3ccccc3c2c(C)n1	-85*
CCN1CCN(Cc2ccc(NC(=O)c3ccc(C)c(NC(=O)c4ccno4)c3)cc2C(F)(F)F)CC1	67
CC1(C(=O)N/N=C/c2ccc([N+](=O)[O-])o2)CC1(Br)Br (centres undefined)	-96*
COc1cc(C2C(C#N)=C(N)Oc3cc4c(cc32)OCO4)cc(OC)c1OC (centres undefined)	111
COc1ccc(NC(=O)c2c(NC(=O)CCC(=O)O)sc(-c3ccccc3)c2C)cc1	-76*
COc1ccc2c(c1)C1=NN(/C(C)=C/C(C)=O)C(c3ccc(F)cc3)C1CC2 (centres undefined)	-78*
SMILES	aSyn 5UTR act
CCN(C(=O)c1cc2c(=O)n3ccccc3nc2n1C)C1CCCCC1	-75*
COc1ccc2[nH]c(=O)c(CNc3ccccc3)cc2c1	-167*
CC(C)(C)c1cc(-n2ccnc2)n2ncc(-c3ccc(Cl)cc3)c2n1	-67*
Nc1c(-c2ccccc2)cnn1-c1ccc(C(=O)O)cc1	-130*
O=C(Nc1nnc(CCc2ccccc2)s1)c1cccc(F)c1	-103*
CCOC(=O)c1cn2ccc(C)cc2n1	-107*
COc1cccc(N/C=C/C(=O)c2ccc(OC)c(OC)c2)c1	-97*
O=C(CSC(=S)N1CCOCC1)Nc1nc(=O)c2ccccc2s1	-85*
O=[N+]([O-])c1ccc(N2CCN(c3ccccc3)CC2)cc1	-80*
Cc1ccnc(NC(=O)CCCNC(=O)c2ccc(Cl)cc2)c1	-182*
Cn1c(CN2CCCC2)nc2cc(NC(=O)c3ccc(Cl)cc3)ccc21	-63*
O=C(Nc1ncccc1Cl)C1COc2ccccc2O1 (centres undefined)	-107*
OC(c1cc(-c2ccc(Cl)cc2)nc2ccccc12)C1CCCCN1 (centres undefined)	96
CC1CCC(NC(=O)c2cc3c(=O)n(C)c4ccccc4c3n2C)CC1 (centres undefined)	-98*
CCN(CC)CC(=O)Nc1ccc(C)cc1Br	-77*
CC(C)(C)C(=O)Nc1nnc(CCc2ccccc2)s1	-126*
COc1cc(C2Nc3ccccc3C(=O)N2c2ccc(Cl)cc2)c(Cl)cc1OCC(=O)O (centres undefined)	-137*
COc1ccc(C(=O)C(CCC(CNC(C)(C)C)C(=O)c2ccc(OC)cc2)CNC(C)(C)C)cc1 (centres undefined)	65
CC(=O)c1ccc2c3c(cccc13)C(=O)N(CCc1ccccc1)C2=O	-138*
O=C(O)CC(C(=O)O)n1nc(-c2ccccc2)cc1-c1ccccc1 (centres undefined)	-77*
Cc1ccc(NC(=O)COc2ccccc2C(=O)Nc2ccccc2)cc1Cl	-82*
Cc1nc2ccc(C(=O)c3ccccc3)cc2[nH]1	-95*
Cc1cc(C)nc(N/N=C/c2ccccc2Cl)n1	-88*
COC(=O)c1ccccc1NC(=O)/C=C/c1ccco1	-68*
Cc1cc(/C=C2\SC(N)=NC2=O)c(C)n1-c1ccc(F)cc1	-62*
SMILES	aSyn 5UTR act
Cc1ccc(NC(=O)C(=O)NC(C)C2COc3ccccc3O2)cc1 (centres undefined)	-71*
CCCOc1ccc(-c2nnc(N)s2)cc1	-136*
COc1cc(/C=C/C(=O)c2ccc(Cl)s2)cc(OC)c1O	-164*
COc1ccc(Nc2nc(N3CCCC3)nc3ccccc23)c(OC)c1	-81*
O=C(N/N=C\c1cc(Br)ccc1O)c1ccc(S(=O)(=O)N2CCCCC2)cc1	110
O=C(Oc1oc(-c2ccco2)nc1C=Nc1ccc(Cl)cc1)c1ccco1	-170*
O=C(COC(=O)CCN1C(=O)/C(=C\C=C\c2ccccc2)SC1=S)Nc1cc(F)ccc1F	64
Nc1sccc1C(=O)c1ccc(Cl)cc1	-120*
C=COCCNC(=O)Nc1ccc(Cl)c(Cl)c1	-127*
O=C(Nc1ccc(Cl)cc1)c1ccco1	-131*
CCc1ccc(N2C(=O)Cc3c2nc(N)c(C#N)c3N)cc1	-160*
Cc1ccc(OCCSc2ncccn2)c(C)c1	-78*
COc1ccc(C(=O)/C=C/c2cc(C(=O)O)cc3c2OCOC3)c(O)c1	-75*
